# The panel holds about 83,000 compounds, 20% with a hit somewhere; the sample as a whole holds those more often.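 For each line, cells grew in 96-well plates with the test compound present at a single concentration for 48 hours.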 Unmarked numbers belong to inactive results. Calls of active or inactive are those of the source. How the source made its calls: active means growth percent below 10; inactive means the rest.
# Experiments:
# Test in all cases: NCI-60 one-dose screen, 48 h (100 = growth as untreated, 0 = no growth, -100 = all killed)
# Settings in all cases: 10 µM unless noted
# T-47D breast = system: T-47D breast
# BT-549 breast = system: BT-549 breast
# MDA-MB-435 melanoma = system: MDA-MB-435 melanoma
# SW-620 colon = system: SW-620 colon
# MCF7 breast = system: MCF7 breast
# HCT-116 colon = system: HCT-116 colon
# HCC-2998 colon = system: HCC-2998 colon
# KM12 colon = system: KM12 colon
Structure (SMILES),growth (T-47D breast),growth (BT-549 breast),growth (MDA-MB-435 melanoma),growth (SW-620 colon),growth (MCF7 breast),growth (HCT-116 colon),growth (HCC-2998 colon),growth (KM12 colon)
OC(COc1ccccc1)CN1CCN(c2ccc(Cl)cc2)CC1 (stereo unspecified),102%,101%,121%,98.7%,102%,92.6%,109%,98%
COc1ccc(C2NC(=O)C(C#N)c3c2sc2c(F)cccc32)c(OC)c1 (stereo unspecified),61.7%,72.1%,-28.7% (active),32.3%,24.5%,23.8%,88.3%,32%
CNC(=O)c1[nH]cc(-c2ccccc2)c1-c1cc(OC)c2c(c1OC)OCO2,88.7%,95.6%,102%,99.9%,99.9%,99.5%,102%,96.9%
COc1cc(Nc2nc(NCCN)nc3cc[nH]c(=O)c23)cc(OC)c1,122%,66.7%,69.6%,64.2%,77.2%,46.6%,79.3%,76%
CC(=O)OC[C@H]1OC(Sc2sc(C(=O)c3ccc(Cl)cc3)c(N)c2-c2nc3ccccc3s2)[C@H](OC(C)=O)[C@@H](OC(C)=O)[C@@H]1OC(C)=O (stereo partly specified),89.5%,98.5%,96.5%,82.7%,82.1%,50.8%,109%,89.3%
FC(F)(F)c1cc(Nc2ccc3c(OCCCN4CCOCC4)cccc3n2)ccc1Cl,48.1%,62.1%,62.7%,1.47% (active),17.9%,10.8%,34.6%,-0.295% (active)
COc1cc(C2CC(c3ccc(SC)cc3)=NN2C(C)=O)cc(OC)c1OC (stereo unspecified),72.1%,36.4%,-28.5% (active),38.5%,41.9%,41.5%,61%,39.4%
CN1C(=O)N(C)C2Nn3c(s/c(=C\c4ccccc4)c3=O)=NC21 (stereo unspecified),98.2%,97.1%,85.9%,96.9%,87.1%,88.8%,104%,97.5%
Cc1oc2nc[nH]c(=O)c2c1C(=O)/C=C/c1ccc(Br)cc1,4.69% (active),2.55% (active),19.8%,3.84% (active),9.43% (active),-11.6% (active),-33.9% (active),-5.18% (active)
Cc1cc(O)c(C2=NN(c3ccc(S(N)(=O)=O)cc3)C(c3ccccc3O)C2)cc1Cl (stereo unspecified),21.6%,99.7%,10%,-0.676% (active),7.94% (active),-92.9% (active),-75% (active),-60.4% (active)
COc1cccc(Cc2nn3cc(-c4ccccc4)nc3s2)c1,91.2%,91.6%,79.2%,30.6%,27.5%,2.81% (active),104%,88.8%
c1cc(NCCc2ccncc2)nc(-n2cnc3ccccc32)c1,80.4%,98.4%,95.8%,94.2%,84.2%,81.7%,104%,53.3%
COc1ccc2c(c1)nc(NNC(=O)c1cnccn1)c1cccn12,22.4%,37.9%,33.7%,29.6%,10.7%,20.3%,49.7%,24.8%
COc1ccc(CNC(=O)[C@H](O)[C@@H](N)Cc2ccccc2)cc1,110%,109%,104%,104%,94.5%,109%,105%,101%
COc1ccc2c(c1)c(-c1ccc(-c3cn(C)c4ccc(OC)cc34)o1)cn2C,-14% (active),1.95% (active),89.5%,38%,65.4%,68.6%,30.1%,22.7%
COc1cc(CNS(=O)(=O)c2ccc(C)cc2)ccc1OCc1cn(-c2ccccc2)nn1,66.5%,88.1%,99.9%,98.9%,92.7%,85.1%,117%,99.4%
COc1ccc(-c2[nH]c3ccc(OC)cc3c2/C=C(\C#N)S(=O)(=O)c2ccccc2)cc1,34.4%,46.6%,1.86% (active),32.8%,7.23% (active),19.4%,-19.7% (active),10.8%
CC(=O)CC(c1cccs1)c1c(-c2ccccc2)[nH]c2ccccc12 (stereo unspecified),84.6%,105%,98%,90.4%,92.2%,89.9%,97.8%,94.3%
CN1CCN(c2ccc(-c3cc4c(Nc5ccc(F)c(Cl)c5)ncnn4c3)cn2)CC1,96.2%,105%,96.1%,40.4%,77.4%,1.89% (active),98.6%,93.7%
O=C(/C=C/c1cccc2ccccc12)c1ccc(NC(=O)c2ccccc2CN2C(=O)c3ccccc3C2=O)cc1,71%,68.8%,6.48% (active),33.2%,56.7%,39.3%,109%,40.6%
Oc1ccc(C#CCOc2ccccc2)cc1CNCCN(Cc1ccccn1)Cc1ccccn1,14.4%,37.7%,32.6%,15.6%,4.05% (active),9.79% (active),28.4%,18.9%
BrCCCc1n(Cc2ccc3ccccc3c2)c2ccccc2[n+]1Cc1ccc2ccccc2c1,-10.9% (active),-73.5% (active),-96.5% (active),-81.5% (active),-74.7% (active),-89.7% (active),-90.1% (active),-89.7% (active)
COc1ccc(-c2nc3sc(-c4ccccc4)cn3n2)cc1,34.6%,73.3%,-8.6% (active),35.1%,25.1%,40%,77.3%,29.5%
CCCCCCCCCCCCCCCCCCOc1ccc(CC(=O)OCC[N+](C)(C)C)cc1,99.5%,95.8%,100%,99.9%,95.8%,93%,95.4%,96.8%
CC/C=C\C[C@@H]1C/C=C2/C(=O)C=C[C@H]2C/C=C\CCCC(=O)O1,10.3%,-55.7% (active),-59.1% (active),-65.1% (active),-9.37% (active),-93.5% (active),-83.3% (active),-92.3% (active)
S=c1nc(-c2ccccc2)oc(=NC2CCCCC2)n1C1CCCCC1,35.4%,82.4%,67.9%,5.42% (active),12.7%,18.5%,73.7%,10.7%
O=c1c2cc(F)ccc2sc2c(N3CCCCC3)nc3ccccc3c12,105%,90.3%,107%,104%,95.8%,90.9%,101%,105%
